In PMC7862700, “An all-to-all approach to the identification of sequence-specific readers for epigenetic DNA modifications on cytosine”:

Tests used:
Assay in all cases: DAPPL (digital affinity profiling via proximity ligation, sequencing); 10 mM Tris-HCl pH 7.5, 50 mM NaCl, 1 mM DTT, 4% glycerol, room temperature, 30 min; GST-TFs on glutathione beads, 16-mer random dsDNA library, 0.1% formaldehyde crosslink after washing; high values mean tight binding
Conditions in all cases: protein: recombinant; tags: N-terminal GST; dsDNA, one strand shown
FLI1 = target: T1, FLI1 (Homo sapiens, UniProt Q01543 1-452)
T1 sequence: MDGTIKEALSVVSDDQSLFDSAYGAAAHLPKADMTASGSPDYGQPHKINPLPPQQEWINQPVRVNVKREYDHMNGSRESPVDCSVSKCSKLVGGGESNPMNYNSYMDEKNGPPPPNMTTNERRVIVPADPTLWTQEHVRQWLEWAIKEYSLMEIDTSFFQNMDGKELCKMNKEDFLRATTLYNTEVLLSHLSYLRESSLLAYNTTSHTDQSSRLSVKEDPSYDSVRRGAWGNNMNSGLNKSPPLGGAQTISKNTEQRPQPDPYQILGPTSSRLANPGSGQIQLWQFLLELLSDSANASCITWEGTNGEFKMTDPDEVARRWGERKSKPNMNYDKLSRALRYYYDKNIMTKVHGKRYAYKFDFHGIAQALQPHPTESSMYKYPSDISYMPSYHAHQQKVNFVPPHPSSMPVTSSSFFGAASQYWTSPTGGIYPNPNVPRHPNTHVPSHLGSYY
Summary of the method: (§1)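 Human transcription factors were made in yeast as GST fusions, captured on glutathione beads and barcoded with DNA. With a tag-only sample included, the pool was incubated with 200 nmole of a random double-stranded 16-mer DNA library in Tris/NaCl/DTT/glycerol buffer at room temperature for 30 min, then crosslinked with 0.1% formaldehyde after washing, ligated by proximity, amplified and sequenced. For binding signal, each hexamer's read frequency for a factor is divided by its frequency for the tag-only sample.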

ELK1 = target: T2, ELK1 (Homo sapiens, UniProt P19419 1-428)
T2 sequence: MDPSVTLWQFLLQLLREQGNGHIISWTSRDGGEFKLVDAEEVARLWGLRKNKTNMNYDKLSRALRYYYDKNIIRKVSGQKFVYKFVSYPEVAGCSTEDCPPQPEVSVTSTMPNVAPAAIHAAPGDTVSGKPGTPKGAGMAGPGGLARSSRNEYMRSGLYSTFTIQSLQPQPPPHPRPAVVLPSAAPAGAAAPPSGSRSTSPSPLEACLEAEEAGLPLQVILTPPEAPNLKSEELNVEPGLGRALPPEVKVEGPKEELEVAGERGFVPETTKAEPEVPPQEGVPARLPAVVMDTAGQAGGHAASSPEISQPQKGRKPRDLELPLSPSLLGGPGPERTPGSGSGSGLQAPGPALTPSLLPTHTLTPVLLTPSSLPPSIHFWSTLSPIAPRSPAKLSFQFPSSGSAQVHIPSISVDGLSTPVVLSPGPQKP
Summary of the method: as §1

GABPA = target: T3, GABPA (Homo sapiens, UniProt Q06546 1-454)
T3 sequence: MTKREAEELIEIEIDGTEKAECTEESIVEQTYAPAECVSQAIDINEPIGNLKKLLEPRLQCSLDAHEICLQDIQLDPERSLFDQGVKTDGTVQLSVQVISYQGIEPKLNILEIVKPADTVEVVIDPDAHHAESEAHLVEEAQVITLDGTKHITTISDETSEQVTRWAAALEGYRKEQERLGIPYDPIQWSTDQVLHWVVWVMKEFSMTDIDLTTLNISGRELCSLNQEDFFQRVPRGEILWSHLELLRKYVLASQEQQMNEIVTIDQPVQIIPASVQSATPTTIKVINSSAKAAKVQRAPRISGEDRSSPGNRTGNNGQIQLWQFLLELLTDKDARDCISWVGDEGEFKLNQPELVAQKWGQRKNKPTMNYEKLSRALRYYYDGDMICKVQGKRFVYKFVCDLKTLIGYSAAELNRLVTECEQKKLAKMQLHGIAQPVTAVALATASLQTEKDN
Summary of the method: as §1

ERG = target: T4, ERG (Homo sapiens, UniProt P11308 1-479)
T4 sequence: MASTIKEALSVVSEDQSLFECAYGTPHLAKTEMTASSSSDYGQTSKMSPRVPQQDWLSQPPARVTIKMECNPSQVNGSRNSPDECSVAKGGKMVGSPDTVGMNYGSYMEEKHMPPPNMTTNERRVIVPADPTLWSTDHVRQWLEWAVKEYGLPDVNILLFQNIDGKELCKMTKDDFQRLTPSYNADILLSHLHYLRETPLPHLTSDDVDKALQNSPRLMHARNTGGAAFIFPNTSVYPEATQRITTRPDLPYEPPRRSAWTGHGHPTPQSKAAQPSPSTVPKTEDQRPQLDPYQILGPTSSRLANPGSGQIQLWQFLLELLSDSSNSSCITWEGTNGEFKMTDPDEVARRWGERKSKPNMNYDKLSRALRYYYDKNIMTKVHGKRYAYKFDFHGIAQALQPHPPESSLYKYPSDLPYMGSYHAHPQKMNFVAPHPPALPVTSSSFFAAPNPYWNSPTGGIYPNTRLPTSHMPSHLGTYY
Summary of the method: as §1

ELF1 = ELF1 (Homo sapiens, UniProt P32519 1-619)
Summary of the method: as §1

EHF = target: T5, EHF (Homo sapiens, UniProt Q9NZC4 1-300)
T5 sequence: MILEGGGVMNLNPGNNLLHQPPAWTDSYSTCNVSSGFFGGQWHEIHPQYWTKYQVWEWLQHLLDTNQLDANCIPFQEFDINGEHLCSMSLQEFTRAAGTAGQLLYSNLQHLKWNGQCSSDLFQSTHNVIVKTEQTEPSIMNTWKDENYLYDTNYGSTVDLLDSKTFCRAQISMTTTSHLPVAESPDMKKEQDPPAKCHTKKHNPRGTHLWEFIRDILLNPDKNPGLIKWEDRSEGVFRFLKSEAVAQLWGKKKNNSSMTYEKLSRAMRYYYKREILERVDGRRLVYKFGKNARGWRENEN
Summary of the method: as §1

SPI1 = SPI1 (Homo sapiens, UniProt P17947 1-270)
Summary of the method: as §1

SPIB = SPIB (Homo sapiens, UniProt Q01892 1-262)
Summary of the method: as §1

ELK3 = target: T6, ELK3 (Homo sapiens, UniProt P41970 1-407)
T6 sequence: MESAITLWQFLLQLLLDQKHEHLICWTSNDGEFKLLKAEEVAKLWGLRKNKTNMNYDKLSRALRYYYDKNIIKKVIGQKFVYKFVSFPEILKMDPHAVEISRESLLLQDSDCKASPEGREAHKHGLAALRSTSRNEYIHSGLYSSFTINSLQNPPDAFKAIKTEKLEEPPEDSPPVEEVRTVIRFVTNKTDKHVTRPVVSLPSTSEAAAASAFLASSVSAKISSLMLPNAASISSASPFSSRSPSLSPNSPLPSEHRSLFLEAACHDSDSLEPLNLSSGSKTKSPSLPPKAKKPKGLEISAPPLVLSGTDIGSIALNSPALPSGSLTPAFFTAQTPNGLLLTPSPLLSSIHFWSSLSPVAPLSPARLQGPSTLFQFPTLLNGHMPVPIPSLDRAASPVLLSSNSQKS
Summary of the method: as §1

Chain of ELF1 (P32519 whole entry): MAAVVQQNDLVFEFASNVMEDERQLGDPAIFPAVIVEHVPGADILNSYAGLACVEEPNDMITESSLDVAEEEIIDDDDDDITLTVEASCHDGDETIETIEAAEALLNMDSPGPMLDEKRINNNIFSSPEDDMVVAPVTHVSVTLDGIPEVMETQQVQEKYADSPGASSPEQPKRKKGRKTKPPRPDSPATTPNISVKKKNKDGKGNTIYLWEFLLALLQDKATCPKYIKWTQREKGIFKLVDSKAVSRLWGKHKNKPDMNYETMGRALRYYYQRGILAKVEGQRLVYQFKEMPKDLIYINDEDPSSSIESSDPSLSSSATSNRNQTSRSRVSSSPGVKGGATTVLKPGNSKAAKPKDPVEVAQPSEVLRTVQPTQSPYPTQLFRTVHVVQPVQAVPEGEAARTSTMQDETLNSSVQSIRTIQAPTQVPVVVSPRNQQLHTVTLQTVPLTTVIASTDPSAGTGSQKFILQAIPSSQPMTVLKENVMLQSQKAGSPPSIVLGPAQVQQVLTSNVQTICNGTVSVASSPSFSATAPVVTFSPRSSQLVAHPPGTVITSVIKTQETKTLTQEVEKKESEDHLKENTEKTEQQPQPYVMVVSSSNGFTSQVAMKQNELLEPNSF
Chain of SPIB (Q01892 whole entry): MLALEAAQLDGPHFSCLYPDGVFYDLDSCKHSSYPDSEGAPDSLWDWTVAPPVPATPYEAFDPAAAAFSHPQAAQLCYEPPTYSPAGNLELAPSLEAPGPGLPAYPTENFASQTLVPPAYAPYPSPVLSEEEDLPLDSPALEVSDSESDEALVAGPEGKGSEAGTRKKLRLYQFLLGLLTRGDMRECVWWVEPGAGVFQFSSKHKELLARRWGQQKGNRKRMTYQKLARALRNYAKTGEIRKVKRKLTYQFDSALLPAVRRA

| Sequence | binding signal (FLI1) | binding signal (ELK1) | binding signal (GABPA) | binding signal (ERG) | binding signal (ELF1) | binding signal (EHF) | binding signal (SPI1) | binding signal (SPIB) | binding signal (ELK3) |
| --- | --- | --- | --- | --- | --- | --- | --- | --- | --- |
| CGGTTT | 1.26 fold enrichment (6-mer frequency, TF over GST control) | 1.18 fold enrichment (6-mer frequency, TF over GST control) | 1.25 fold enrichment (6-mer frequency, TF over GST control) | 1.33 fold enrichment (6-mer frequency, TF over GST control) | 1.26 fold enrichment (6-mer frequency, TF over GST control) | 1.27 fold enrichment (6-mer frequency, TF over GST control) | 1.44 fold enrichment (6-mer frequency, TF over GST control) | 1.23 fold enrichment (6-mer frequency, TF over GST control) | 1.25 fold enrichment (6-mer frequency, TF over GST control) |
| CCACCC | 1.17 fold enrichment (6-mer frequency, TF over GST control) | 1.28 fold enrichment (6-mer frequency, TF over GST control) | 1.28 fold enrichment (6-mer frequency, TF over GST control) | 1.21 fold enrichment (6-mer frequency, TF over GST control) | 1.23 fold enrichment (6-mer frequency, TF over GST control) | 1.31 fold enrichment (6-mer frequency, TF over GST control) | 1.22 fold enrichment (6-mer frequency, TF over GST control) | 1.31 fold enrichment (6-mer frequency, TF over GST control) | 1.23 fold enrichment (6-mer frequency, TF over GST control) |
| TATACC | 1.29 fold enrichment (6-mer frequency, TF over GST control) | 1.31 fold enrichment (6-mer frequency, TF over GST control) | 1.18 fold enrichment (6-mer frequency, TF over GST control) | 1.2 fold enrichment (6-mer frequency, TF over GST control) | 1.18 fold enrichment (6-mer frequency, TF over GST control) | 1.21 fold enrichment (6-mer frequency, TF over GST control) | 1.05 fold enrichment (6-mer frequency, TF over GST control) | 1.27 fold enrichment (6-mer frequency, TF over GST control) | 1.16 fold enrichment (6-mer frequency, TF over GST control) |
| TGCACC | 1.12 fold enrichment (6-mer frequency, TF over GST control) | 1.16 fold enrichment (6-mer frequency, TF over GST control) | 1.25 fold enrichment (6-mer frequency, TF over GST control) | 1.09 fold enrichment (6-mer frequency, TF over GST control) | 1.2 fold enrichment (6-mer frequency, TF over GST control) | 1.25 fold enrichment (6-mer frequency, TF over GST control) | 1.16 fold enrichment (6-mer frequency, TF over GST control) | 1.15 fold enrichment (6-mer frequency, TF over GST control) | 1.16 fold enrichment (6-mer frequency, TF over GST control) |
| CCCACT | 1.36 fold enrichment (6-mer frequency, TF over GST control) | 1.45 fold enrichment (6-mer frequency, TF over GST control) | 1.26 fold enrichment (6-mer frequency, TF over GST control) | 1.35 fold enrichment (6-mer frequency, TF over GST control) | 1.38 fold enrichment (6-mer frequency, TF over GST control) | 1.46 fold enrichment (6-mer frequency, TF over GST control) | 1.39 fold enrichment (6-mer frequency, TF over GST control) | 1.26 fold enrichment (6-mer frequency, TF over GST control) | 1.42 fold enrichment (6-mer frequency, TF over GST control) |
| TTGCAA | 1.14 fold enrichment (6-mer frequency, TF over GST control) | 1.28 fold enrichment (6-mer frequency, TF over GST control) | 1.2 fold enrichment (6-mer frequency, TF over GST control) | 1.08 fold enrichment (6-mer frequency, TF over GST control) | 1.18 fold enrichment (6-mer frequency, TF over GST control) | 1.2 fold enrichment (6-mer frequency, TF over GST control) | 1.04 fold enrichment (6-mer frequency, TF over GST control) | 1.15 fold enrichment (6-mer frequency, TF over GST control) | 1.29 fold enrichment (6-mer frequency, TF over GST control) |
| AAATAG | 1.18 fold enrichment (6-mer frequency, TF over GST control) | 1.1 fold enrichment (6-mer frequency, TF over GST control) | 1.12 fold enrichment (6-mer frequency, TF over GST control) | 1.22 fold enrichment (6-mer frequency, TF over GST control) | 1.08 fold enrichment (6-mer frequency, TF over GST control) | 1.19 fold enrichment (6-mer frequency, TF over GST control) | 1.22 fold enrichment (6-mer frequency, TF over GST control) | 1.15 fold enrichment (6-mer frequency, TF over GST control) | 1.08 fold enrichment (6-mer frequency, TF over GST control) |
| CAATAG | 1.07 fold enrichment (6-mer frequency, TF over GST control) | 1.07 fold enrichment (6-mer frequency, TF over GST control) | 1.22 fold enrichment (6-mer frequency, TF over GST control) | 1.04 fold enrichment (6-mer frequency, TF over GST control) | 1.07 fold enrichment (6-mer frequency, TF over GST control) | 1.13 fold enrichment (6-mer frequency, TF over GST control) | 1.04 fold enrichment (6-mer frequency, TF over GST control) | 1.08 fold enrichment (6-mer frequency, TF over GST control) | 1.13 fold enrichment (6-mer frequency, TF over GST control) |
